Assay outcomes as filed in PubChem BioAssay.
PolyA inhibitor = blocks polyadenylation in yeast reporter cells; S. cerevisiae SKY197-pL101 polyadenylation reporter, beta-gal luminescence; efflux-impaired pdr1/pdr3 knockout yeast; score 100 = 6 SD above DMSO; AID 1875; 300,000 tested, 0.02% active; activity score, % at 12 µM;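 active = lowest replicate activity score at least 50, where 100 means six control SD above control mean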;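 also: yeast exposed to compound for 9 h at 30 °C; higher score means more reporter readthrough which indicates perturbed polyadenylation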
DAX1 inh-1 = inhibitors of DAX1 repression of SF-1 activated StAR promoter; 370,000 tested, 1.1% active; inhibition, % at 6.8 µM; HEK293T StAR-luciferase reporter, SF-1/DAX-1 repression relief;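 active = inhibition above the mean over all tested compounds plus 3 SD, cut at about 3.6% in these data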;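 also: 0% = DAX-1 cells with DMSO and 100% = cells lacking DAX-1 with DMSO; higher inhibition means more luminescence from relief of DAX-1 repression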
DAX1 inh-2 = inhibitors of human orphan nuclear receptor DAX1 (NR0B1); P51843; HEK293 Gal4-DAX1 luciferase reporter, luminescence; inhibition, % at 6.75 µM; 340,000 tested, 0.99% active; AID 504766;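 active = inhibition above the mean over all tested compounds plus 3 SD, cut at about 4.2% in these data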;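 also: 0% = DAX1-transfected cells with DMSO and 100% = empty-vector control cells with DMSO; inhibition shows as a rise in luminescence from relieved DAX1 repression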
Target sequence (P51843 207-470 limits assumed): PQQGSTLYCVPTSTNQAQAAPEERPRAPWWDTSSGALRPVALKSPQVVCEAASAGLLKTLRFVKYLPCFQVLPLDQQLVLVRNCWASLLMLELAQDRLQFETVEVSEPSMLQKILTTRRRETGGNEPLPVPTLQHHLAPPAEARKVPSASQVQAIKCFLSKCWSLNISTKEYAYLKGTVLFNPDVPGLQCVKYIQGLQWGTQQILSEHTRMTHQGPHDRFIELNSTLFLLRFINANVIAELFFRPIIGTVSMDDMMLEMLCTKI
hcDAF12 agonist = activators of H. contortus DAF-12 nuclear receptor. AID 652067. HEK293 hcDAF-12 lit1-tk-luc reporter, luminescence; 0% DMSO, 100% Δ7-dafachronic acid. activation, % at 6.8 µM. 370,000 tested, 1.4% active;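 active = activation above the mean of all tested compounds plus 3 SD, cut at about 5.5% in these data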;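 also: 100% = response to 3 µM Δ7-dafachronic acid high control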
hgDAF-12 ag = hgDAF-12 agonism, primary luciferase screen | HEK293 GAL4-hgDAF12 UAS-luciferase reporter, agonist luminescence; normalized to butyrate control | activation, % at 6.8 µM | 370,000 tested, 1.8% active;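 active = activation above a cutoff set at the mean of all screened compounds plus 3 SD, cut at about 10% in these data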;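 also: 0% = DMSO wells and 100% = sodium butyrate wells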
ssDAF12 agonist = activators of S. stercoralis DAF-12 nuclear receptor; HEK293 ssDAF-12/GRIP1 lit1-tk-luc reporter, luminescence; % of 3 µM dafachronic acid response; activation, % at 6.8 µM; 370,000 tested, 1% active;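 active = activation above the mean over all tested compounds plus 3 SD, cut at about 0.9% in these data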;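 also: 0% = DMSO-only wells and 100% = 3 µM delta7-dafachronic acid wells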
LXR ag = activates human LXR-beta, counter-screen for hcDAF-12 agonists | shares compounds with hcDAF12 agonist | HEK293 Gal4-LXR tk-luc reporter, luminescence, 24 h; normalized: DMSO 0%, positive control 100% | activation, % at 6.8 µM | 3,400 tested, under 10 active;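 active = mean percent activation of the reporter above a cutoff set as the average over tested compounds plus their standard deviation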
hcDAF12 ag = confirmation of H. contortus DAF-12 agonists. shares compounds with hcDAF12 agonist. HEK293 hcDAF-12 lit1-tk-luc reporter, luminescence; % of Δ7-dafachronic acid response. 3,400 tested, 61% active. activation, % at 6.8 µM;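 active = mean activation across triplicate tests above the threshold derived from the earlier primary screen, cut at about 5.5% in these data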;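 also: 0% = DMSO only wells and 100% = 3 µM Δ7-dafachronic acid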
An asterisk follows results filed as active; ? = inconclusive; . = no result shown. Shown are actives, neighbours in structure and some others; about 4.1% of the full set was active somewhere.

SMILES	PolyA inhibitor	DAX1 inh-1	DAX1 inh-2	hcDAF12 agonist	hgDAF-12 ag	ssDAF12 agonist	LXR ag	hcDAF12 ag
COc1ccccc1C(=O)NNC(=O)c1cccc(O)c1	-18.2	2.8	0.7	10.3*	6.6	2.6*	1.0	15.0*
CC1(C)Oc2ccc(NC(=O)C3COc4ccccc4O3)cc2O1 (centres undefined)	21.7	4.4*	-0.4	8.9*	12.5*	1.9*	1.1	7.6*
Cc1c(OCC(=O)NCC(O)c2ccccc2)ccc2c3c(c(=O)oc12)CCC3 (centres undefined)	2.9	-1.0	-0.3	0.3	-0.9	-1.1	.	.
COCCN(C(=O)Cc1ccc(S(=O)(=O)N2CCOCC2)s1)c1c(N)n(CC(C)C)c(=O)[nH]c1=O	.	0.3	0.1	-1.2	2.3	-1.3	.	.
CCC1(C)N=C(c2ccc3c(c2)OCO3)CC(c2ccccc2O)N1 (centres undefined)	1.9	0.3	0.7	7.9*	7.9	-0.4	0.8	4.7
Cc1ccc(NC(=O)C2COc3ccccc3O2)cc1 (centres undefined)	-1.1	1.8	2.3	6.6*	12.0*	0.5	1.1	7.7*
CN(C)c1ccc(NC(=O)CCN2C(=O)c3cccc([N+](=O)[O-])c3C2=O)cc1	-0.4	0.3	1.3	7.0*	0.2	-0.4	-0.1	1.3
COC(=O)[C@]12C[C@H](CC(=O)NCc3ccc(C)o3)C(=O)N(Cc3ccco3)C1=C[C@H](C1CCCC1)O[C@@H]2C	.	-0.8	.	-2.2	-4.6	-0.7	.	.
CCn1nc2cc(C(=O)NCCc3cccs3)ccc2c1OC	?	2.3	4.6*	8.1*	7.7	0.0	1.4	5.7*
COC(=O)c1ccc2nc(C3CCCCC3)c(Cc3ccccc3OC)n2c1	.	-0.3	.	-1.1	4.2	-0.3	.	.
Cc1ccc(NP(=O)(c2ccc(N(C)C)cc2NC(=O)c2cccs2)N2CCOCC2)cc1 (centres undefined)	-2.1	0.3	-0.3	8.4*	5.8	1.5*	-0.4	2.2
Cc1[nH]c2ccccc2c1CC(=O)Nc1ccc(Oc2cccnc2)cc1	.	-0.3	.	2.1	-1.7	-0.3	.	.
O=C(Cn1c(-c2cncs2)nc2ccccc21)NC1CCCCC1	.	0.7	.	-0.1	1.0	-0.6	.	.
Nc1cc(N)cc(-c2nc3ccccc3[nH]2)c1	.	0.8	-0.1	8.9*	1.6	-0.5	0.0	4.1
CCOC(=O)c1ccc(S(=O)(=O)Nc2cc(C(=O)O)ccc2Cl)cc1	-4.3	0.1	1.1	7.2*	-1.5	-0.8	-0.1	2.0
CCCCc1ccc(NC(=O)CC(C)=O)cc1	9.6	0.1	0.7	0.1	1.1	-1.6	.	.
CC(C)c1c(C(=O)N/N=C/c2ccsc2)nnn1-c1nonc1N	28.9	-0.3	-0.2	-0.3	0.2	-1.5	.	.
Cn1cnc(S(=O)(=O)Nc2ccc(C(F)(F)F)cc2)c1	5.1	0.0	-0.1	-1.0	-4.2	-1.3	.	.
C(=C\c1ccco1)/c1ccc2ccccc2n1	-33.4	0.7	.	7.3*	2.2	0.2	1.1	13.2*
CCCn1c(=O)c2ccccc2n2c(SCc3nc4ccccc4s3)nnc12	-0.1	3.7*	0.8	9.5*	8.1	1.1*	0.8	7.3*
COCC(=O)N[C@H]1C[C@@H]2O[C@H](CO)CC[C@@H]2O[C@@H]1CCc1ccc(-c2ccccc2)cc1	.	-0.7	.	1.7	0.4	-0.5	.	.
Cc1ccc(NC(=O)C2=C(O)CCn3c2nc2ccccc23)cc1	9.8	-0.4	1.3	8.9*	3.9	1.9*	0.1	4.8
CCCCc1noc(-c2c(-c3ccccc3Cl)noc2C)n1	-36.0	0.6	-0.4	-1.1	-1.5	-1.9	.	.
